Among the test systems are HCT-15 colon; HT29 colon; SNB-75 CNS; SNB-19 CNS; U251 CNS; PC-3 prostate; SK-MEL-5 melanoma; SK-MEL-28 melanoma; UACC-62 melanoma; LOX IMVI melanoma.
Holding throughout (assay): NCI-60 one-dose screen, 48 h (100 = growth as untreated, 0 = no growth, -100 = all killed)
What all share (details): 10 µM unless noted

Structures are written as SMILES. Compounds without any hit were thinned out: in the full panel of roughly 83,000, 20% have a hit.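 Treatment: one concentration, 48 hours, 96-well format. Scoring: percent growth, with anything below 10 considered active.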 A number with no mark means an inactive call. Active and inactive are the calls of the source.

On to `Cc1cc(N(CCCNc2ccnc3cc(Cl)ccc23)Cc2ccco2)nc(Cl)n1`, for which the growth with HCT-15 colon is 48.5%; in the assay with HT29 colon, 22.1%; in the assay on SNB-75 CNS it was 66%; in the assay on SNB-19 CNS it was 75.1%; in the assay on U251 CNS it was 60.7%; with PC-3 prostate it was 49%. The figures for the growth in the assay with SK-MEL-5 melanoma and in the assay with SK-MEL-28 melanoma were -8.23% (active) and 77.7%, respectively.

Take `COc1cc(/C=C/c2cc(/C=C/c3ccc(O)c(OC)c3)n(-c3ccccc3)c(=O)n2)ccc1O`: the growth in the assay with HCT-15 colon was 80.8%; in the assay on HT29 colon it was -13% (active); with SNB-75 CNS, 56.9%; in the assay with SNB-19 CNS it was 76.2%; in the assay with U251 CNS it was 56.1%; with PC-3 prostate it was 70.4%. Further, the figures for the growth in the assay with UACC-62 melanoma, with LOX IMVI melanoma and in the assay on SK-MEL-28 melanoma were 69.9%, 61% and 78.8%, respectively.

As to `COc1cc(/C=C/c2cc(/C=C/c3ccc(O)c(OC)c3)n(-c3ccc(Cl)cc3)c(=O)n2)ccc1O`, the growth with HCT-15 colon is 85.4%; in the assay with HT29 colon it was -5.09% (active); with SNB-75 CNS, 69.7%; in the assay on SNB-19 CNS it was 91%; with U251 CNS, 75.5%; in the assay with PC-3 prostate, 77.3%. Further, the figures for the growth in the assay on UACC-62 melanoma, in the assay with LOX IMVI melanoma and in the assay with SK-MEL-28 melanoma were 80.6%, 61.6% and 81.6%, respectively.

Consider `Fc1ccc(Nc2ccc3c(OCCCN4CCOCC4)cccc3n2)cc1F`, for which the growth in the assay with HCT-15 colon was 34%; in the assay on HT29 colon, 6.29% (active); with SNB-75 CNS, 66.6%; in the assay with SNB-19 CNS it was 90.5%; with U251 CNS, 64.2%; in the assay on PC-3 prostate it was 80.5%. Moreover, the growth with UACC-62 melanoma was 62.4%; with LOX IMVI melanoma it was 6.82% (active); with SK-MEL-28 melanoma, 80.4%.

In the case of `COc1cc(-c2cc3ncccc3c3[nH]c(=O)c4cccnc4c23)cc(OC)c1OC`, the growth in the assay on HCT-15 colon is 30.6%; in the assay with HT29 colon, 8% (active); in the assay on SNB-75 CNS, -3.35% (active); with SNB-19 CNS, 53.7%; with U251 CNS it was 16.8%; in the assay on PC-3 prostate it was 13.2%. The growth with SK-MEL-5 melanoma was -5.2% (active); with SK-MEL-28 melanoma, 68.2%.

Turning to `CC1(C)c2ccccc2C(=O)C1(Br)Cc1ccccc1` (stereo not given), the growth was 71.3% in the assay with HCT-15 colon; 67.4% in the assay on HT29 colon; 78.8% in the assay with SNB-75 CNS; 81.1% with SNB-19 CNS; 91% in the assay on U251 CNS; 77.4% in the assay with PC-3 prostate. For the same compound, the growth was 78.3% in the assay on UACC-62 melanoma, 78.7% with LOX IMVI melanoma and 95.8% in the assay with SK-MEL-28 melanoma.

For `CC1(C)C(=O)/C(=C\c2ccco2)C[C@]2(C)[C@H]3CC[C@@H]4[C@@H](C(=O)/C=C/c5ccco5)CC[C@@]4(C)[C@]3(C)CC[C@@H]12`, the growth with HCT-15 colon was 79.6%; in the assay on HT29 colon, 75.7%; in the assay with SNB-75 CNS it was 68.1%; with SNB-19 CNS it was 46.8%; with U251 CNS it was 50.7%; in the assay with SK-MEL-5 melanoma, -49.9% (active). Further, the figures for the growth in the assay on UACC-62 melanoma and with SK-MEL-28 melanoma were 12.5% and 32.1%, respectively.

`O=S(=O)(NCCNc1cc(-c2cn(-c3ccccc3)nc2-c2cccc(O)c2)ccn1)c1ccc(C(F)(F)F)cc1`: the growth in the assay with HCT-15 colon is 28.5%; in the assay with HT29 colon, 4.36% (active); in the assay with SNB-75 CNS it was 49.7%; with SNB-19 CNS it was 54.4%; with U251 CNS it was 36.5%; in the assay on SK-MEL-5 melanoma it was 36.9%. Also, the growth in the assay on LOX IMVI melanoma was 23.5%.

Turning to `Nc1c2c(nc3ccc(Cl)cc13)CC(c1ccccc1)CC2=O` (stereo not given), the growth in the assay on HCT-15 colon is 16.7%; in the assay with HT29 colon, 13.1%; in the assay with SNB-75 CNS it was 23.4%; with SNB-19 CNS it was 37%; in the assay on U251 CNS, 40.9%; with SK-MEL-5 melanoma it was 30.6%. Also, the growth was 23.7% in the assay on UACC-62 melanoma and 51.5% in the assay on SK-MEL-28 melanoma.

As to `Cc1cc(N2CCCC2)nc(N(CCNc2ccnc3cc(Cl)ccc23)Cc2ccco2)n1`, the growth in the assay on HCT-15 colon is 18.3%; with HT29 colon, 5.58% (active); in the assay on SNB-75 CNS it was 68.8%; with SNB-19 CNS it was 29.4%; in the assay with U251 CNS it was 46.5%; with SK-MEL-5 melanoma, -93% (active). Further, the growth in the assay on LOX IMVI melanoma was 4.43% (active); in the assay with SK-MEL-28 melanoma, 31%.

Consider `CC(=O)Nc1cc(F)cc(C(F)(F)F)c1Cl`, for which the growth is 102% in the assay on HCT-15 colon; 101% with HT29 colon; 83.2% in the assay with SNB-75 CNS; 106% in the assay with SNB-19 CNS; 105% in the assay on U251 CNS; 102% with UACC-62 melanoma. The growth in the assay on LOX IMVI melanoma is 92.1%; in the assay on SK-MEL-28 melanoma, 101%.

With `Cc1cc2nc3c4cc([N+](=O)[O-])cc([N+](=O)[O-])c4n(CCN(C)C)c3nc2cc1C`, the growth in the assay with HCT-15 colon is 57.2%; in the assay on HT29 colon, 65.6%; with SNB-75 CNS, 72.3%; with SNB-19 CNS it was 68.2%; in the assay on U251 CNS, 81.6%; in the assay with SK-MEL-5 melanoma, 92.4%. Further, the values for the growth in the assay with UACC-62 melanoma and with SK-MEL-28 melanoma were 87% and 98.6%, respectively.

On to `CC(c1ccccc1)N1C(=O)C(C2SC(=S)N(C(C)c3ccccc3)C2=O)SC1=S` (stereo not given), for which the growth in the assay on HCT-15 colon is 54.9%; in the assay with HT29 colon, 72.5%; in the assay with SNB-75 CNS, 89%; in the assay on SNB-19 CNS it was 78.6%; with U251 CNS, 85%; in the assay on SK-MEL-5 melanoma it was 99.3%. The growth in the assay with UACC-62 melanoma is 77.7%; with SK-MEL-28 melanoma, 86.6%.

`O=C(NC1=CC(=O)c2ccccc2C1=O)c1ccccc1`: the growth is 29.1% with HCT-15 colon; 71.2% in the assay on HT29 colon; 34% in the assay with SNB-75 CNS; 36.3% with SNB-19 CNS; 21.1% in the assay with U251 CNS; 0.587% (active) in the assay with SK-MEL-5 melanoma. The growth is 15% in the assay with UACC-62 melanoma and 52.3% with SK-MEL-28 melanoma.

The record behind these values is PubChem BioAssay (NCI).
